Experimental data reported in PubChem BioAssay AID1159580 (chemical genetic matrix, 2015).
About 2,000 (36%) of roughly 5,500 compounds were called active. About 18% were inconclusive and are not listed. Cut-off read from the data, not from the text of the source: active = normalized growth mostly below about 0.91 (no sharp cut-off); inconclusive = no clear call, values can overlap the other calls; inactive = mostly above about 0.92. This is one part of the list.

Assay: chemical genetic growth profiling, strain panel (AID 1159580);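 note: tested at 20 µM; growth read once vehicle control cultures reached saturation at 30 °C; 1 = growth at the plate median or of vehicle wells; lower values mean less growth of the strain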
Conditions: S. cerevisiae deletion strains, growth OD

Measured: normalized growth

Oc1ccccc1O
inactive: locus YAL013W, strain DEP1, active compounds read low 0.966 | locus YAL040C, strain CLN3, active compounds read low 0.983 | locus YCL061C, strain MRC1 (second series), active compounds read low 0.971 | locus YER002W, strain NOP16, active compounds read low 1 | locus YGR229C, strain SMI1, active compounds read low 0.904 | locus YNL153C, strain GIM3, active compounds read low 1.03 | locus YNL175C, strain NOP13, active compounds read low 1.02 | locus YNL197C, strain WHI3, active compounds read low 1.02 | locus YNL224C, strain SQS1, active compounds read low 0.999 | locus YOR083W, strain WHI5 (second series), active compounds read low 1.03
